Hits are enriched below; roughly 7.4% of the tested compounds scored in any of these assays.
FLuc counter: qHTS profiling assay for firefly luciferase inhibitor/activator using purifed enzyme and Km concentrations of substrates (counterscreen for miR-21 project); 6.9% of 360,000 active; Potency, µM (top dose mostly 57.5 µM), usual class: inhibitors; purified FLuc, Km substrates, luminescence inhibition; AID 588342, 2011; Luciferin 4-monooxygenase (Photinus pyralis), P08659; note: nearly all actives have a fitted effect of over 55% in size
Target sequence (P08659 whole entry, looked up): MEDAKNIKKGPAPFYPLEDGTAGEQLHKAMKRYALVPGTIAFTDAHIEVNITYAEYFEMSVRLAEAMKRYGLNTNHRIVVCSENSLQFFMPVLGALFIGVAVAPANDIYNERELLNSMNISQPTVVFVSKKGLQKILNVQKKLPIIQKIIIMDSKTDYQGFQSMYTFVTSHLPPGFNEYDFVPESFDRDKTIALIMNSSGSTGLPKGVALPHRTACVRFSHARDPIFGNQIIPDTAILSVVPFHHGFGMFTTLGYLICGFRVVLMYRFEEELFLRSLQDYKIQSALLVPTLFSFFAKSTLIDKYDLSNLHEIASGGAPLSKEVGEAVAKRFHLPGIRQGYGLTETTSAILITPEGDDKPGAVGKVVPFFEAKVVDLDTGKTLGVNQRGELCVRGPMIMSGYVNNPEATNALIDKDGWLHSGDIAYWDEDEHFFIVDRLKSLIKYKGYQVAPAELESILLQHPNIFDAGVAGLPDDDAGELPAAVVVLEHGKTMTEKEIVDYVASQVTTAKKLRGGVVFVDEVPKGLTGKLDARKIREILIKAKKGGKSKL
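Purified P. pyralis luciferase (10nM final) with 10uM D-luciferin and 10uM ATP (Km levels) in 50mM Tris acetate pH 7.5, 10mM Mg acetate, 0.01% Tween-20, 0.05% BSA; qHTS 6-point titration, ~60 µM downward; luminescence read.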
NPC1 prom act: qHTS Assay for NPC1 Promoter Activators; Huh7 NPC1 promoter luciferase reporter, 24 h; 2.4% of 320,000 active; Potency, µM (doses to about 9.22 µM), most hits filed as activators; note: nearly all actives have a fitted effect of over 60% in size
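Stable NPC1-promoter luciferase Huh7 line; cpd (DMSO) 24 h, 37 °C, 5% CO2; Amplite luciferase reagent 10 min RT; luminescence readout. qHTS format.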
Rab9 prom act: qHTS Assay for Rab9 Promoter Activators; Huh7 Rab9 promoter-luciferase reporter, luminescence, 24 h; Potency, µM (titrated, usually from 9.22 µM), most hits filed as activators; 2.8% of 320,000 active; AID 485297, 2010; note: nearly all actives have a fitted effect of over 60% in size
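Huh7 cells stably carrying Rab9 promoter–luciferase reporter, plated 1500 cells/well, compound added after 2 h and incubated 24 h at 37 °C; luciferase luminescence then read after 10 min with detection reagent.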
ELG1 genotoxic: qHTS screen for small molecules that induce genotoxicity in human embryonic kidney (HEK293T) cells expressing luciferase-tagged ELG1 | HEK293T ELG1-luciferase reporter, luminescence, 16 h | Potency, µM (doses to about 46 µM), usual class: activators | 1.3% of 330,000 active | AID 504466, 2011; note: nearly all actives have a fitted effect of over 60% in size
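DMSO vehicle served as control against compound-treated ELG1-luciferase HEK293T cells; exposure lasted 16 hr at 37 °C and 5% CO2, followed by ONE-Glo luminescence detection after 30 min.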
SMN2 splice enh: qHTS Assay for Enhancers of SMN2 Splice Variant Expression. HEK293 SMN2-luciferase splicing reporter, luminescence, 30-36 h. Potency, µM (series often up to 46.1 µM), most hits filed as activators. 2.8% of 210,000 active; note: nearly all actives have a fitted effect of over 55% in size
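qHTS luciferase splicing reporter: luminescence rises when SMN2 exon 7 is included in transfected HEK293 cells. Compound exposure lasted 30-36 h at 37C, with 4.5 mM final sodium butyrate as control, followed by a ONE-Glo read.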
p53 reactivation: qHTS assay for re-activators of p53 using a Luc reporter; Potency, µM (titrated, usually from 92.2 µM), most hits filed as activators; 0.063% of 320,000 active; H1299 p53-A138V BP100-luciferase reporter, luminescence, 24 h; note: nearly all actives have a fitted effect of over 45% in size
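H1299 (p53-null), stable ts p53-A138V + BP100-Luc; 1000 cells/well, Opti-MEM/10% FBS; cpd 4 pt, 1:5; 24 h, 37 deg C, 5% CO2; detection reagent 10 min RT; luminescence.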
Large screens that a line does not name were inactive. Calls come from the whole dose curve; as a rule, active = well fitted curve in the direction sought with a large enough effect; inconclusive = small, poorly fitted or top-dose-only effect, or another doubt; inactive = no such curve, though single readings can be large; an effect the other way counts as inactive or inconclusive.

S=C(NCCc1ccccc1)N1CCN(C(=S)NCCc2ccccc2)CC1	none (no result: SMN2 splice enh)
CC(=O)NCCc1nc2cc(NS(=O)(=O)c3ccccc3)ccc2n1C	none (no result: SMN2 splice enh)
C[C@H](CO)N1C[C@H](C)[C@@H](CN(C)S(=O)(=O)c2cccs2)Oc2c(NS(=O)(=O)c3cn(C)cn3)cccc2C1=O	none (no result: FLuc counter, NPC1 prom act, Rab9 prom act, SMN2 splice enh)
COc1ccc(Oc2ccc(C(F)(F)F)cc2NC(=O)c2ccc(OC)cc2)cc1	none (no result: SMN2 splice enh)
CC(C)N(C(=O)CSc1nnc(NC(=O)c2ccco2)s1)C(C)C	none
CC(C)c1ccc(OCc2cccc(C(=O)N/N=C/c3cccnc3)c2)cc1	FLuc counter 0.85µM, NPC1 prom act 0.28µM, Rab9 prom act inconclusive, ELG1 genotoxic 0.46µM, SMN2 splice enh 0.22µM (no result: p53 reactivation)
COc1cc(C(=O)Nc2ccc3c(c2)nc(C)n3C)cc(OC)c1OC	FLuc counter 21µM, ELG1 genotoxic inconclusive (no result: SMN2 splice enh)
COc1ccc(S(=O)(=O)N(C)C)cc1NC(=O)CSC(C)C(=O)Nc1cc(C)on1 (centres undefined)	p53 reactivation inconclusive (no result: SMN2 splice enh)
CCCCn1nc(NC(=O)CCC)c2cc3cc(OC)ccc3nc21	none (no result: SMN2 splice enh)
O=C(CNC(=O)c1cccs1)Nc1ncccc1O	none (no result: SMN2 splice enh)
c1ccc(NCc2cccnc2)cc1	none
COc1ccccc1C(=O)ON=C1c2ccccc2-c2ccccc21	FLuc counter 21µM
Cc1cc(CN(C)C(=O)c2cc(COc3ccc(C)c(C)c3)on2)on1	FLuc counter 12µM, NPC1 prom act 2.5µM, Rab9 prom act 1.4µM, ELG1 genotoxic 16µM (no result: SMN2 splice enh)
Cc1cccc(/C(N)=N/OC(=O)N2CCOCC2)c1	FLuc counter 16.9µM
COc1ccc(C(=O)C(C)OC(=O)c2nc3nccc(C)n3n2)cc1 (centres undefined)	none (no result: SMN2 splice enh)
Cc1cc(/C=N/NC(=O)c2cccc(N(C)C)c2)c(C)n1-c1cc(C(=O)O)cc(C(=O)O)c1	FLuc counter 24µM, Rab9 prom act inconclusive, ELG1 genotoxic inconclusive, SMN2 splice enh inconclusive
COc1ccc(-c2nc3n(c2C)Cc2ccccc2-3)cc1	FLuc counter 2.39µM, NPC1 prom act 2.51µM, Rab9 prom act inconclusive, ELG1 genotoxic 13µM, p53 reactivation inconclusive (no result: SMN2 splice enh)
O=c1[nH]c(SCc2ccc(Cl)cc2)nc2ccsc12	FLuc counter 6µM, Rab9 prom act inconclusive, SMN2 splice enh inconclusive
O=[N+]([O-])c1ccc(O)c(/C=N/NC2=NS(=O)(=O)c3ccccc32)c1	FLuc counter 8.49µM
CC(C)(C)c1cc(NC(=O)Nc2ccccc2)no1	FLuc counter 4.78µM, NPC1 prom act 1.41µM, Rab9 prom act 1.26µM, ELG1 genotoxic inconclusive, p53 reactivation inconclusive (no result: SMN2 splice enh)
CC1CCCCC1NC(=O)/C=C/c1nc2ccccc2s1 (centres undefined)	FLuc counter inconclusive
COc1cc(S(=O)(=O)N2CCN=C2c2ccccc2)ccc1F	SMN2 splice enh 11µM
COc1ccc2c(c1)Cc1sc(NC(=O)c3ccco3)nc1-2	FLuc counter 3.4µM, NPC1 prom act 2µM, Rab9 prom act 1.8µM, SMN2 splice enh 11µM, p53 reactivation inconclusive
CCc1cc(C(=O)Nc2ccc(OC)nc2)sc1C	FLuc counter 21µM (no result: SMN2 splice enh)
Cc1ccc(O)c(CNc2cccc3cccnc23)c1	none (no result: SMN2 splice enh)
C=CCc1c(C)nc2c(-c3ccccc3)cnn2c1N1CCOCC1	FLuc counter 2.4µM, NPC1 prom act 2.8µM, Rab9 prom act 1.6µM, ELG1 genotoxic 10µM, p53 reactivation inconclusive (no result: SMN2 splice enh)
Cc1ccccc1OCc1nc(-c2ccc(NC(=O)c3cccs3)cc2)no1	FLuc counter 12µM, NPC1 prom act inconclusive, Rab9 prom act inconclusive, ELG1 genotoxic inconclusive, SMN2 splice enh inconclusive, p53 reactivation inconclusive
Cc1ccc(C2NC(=O)c3c(sc4c3CCN(C)C4)N2)s1 (centres undefined)	FLuc counter 12µM, NPC1 prom act inconclusive, Rab9 prom act inconclusive
O=C(Cc1c(F)cccc1Cl)NNC(=S)Nc1ccc(S(=O)(=O)Nc2ncccn2)cc1	p53 reactivation inconclusive (no result: SMN2 splice enh)
Cc1cnc(NC(=O)CCCc2nc3ccccc3s2)s1	FLuc counter inconclusive, SMN2 splice enh inconclusive, p53 reactivation inconclusive

Screens (PubChem)
